Laboratory results: PubChem BioAssay (EPA / NIEHS)
Inconclusive results are not listed. The source made the active and inactive calls. The calls were made as follows, unless noted: active = hit-call score of the fitted dose curve at least 0.9, where 1 is the maximum; inconclusive = response in the unintended direction; inactive = score below 0.9.

Assays:
[1] = read-out: xenobiotic metabolism (CYP1A2), CYP1A2 (gene 1544); assay: CLD_CYP1A2_48hr: CellzDirect (CLD) Gene Expression Assay for xenobiotic metabolism (CYP1A2) at 48 hours (AID 2283703)
In short: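 Cytotoxicity was flagged yes/no from morphology, while CYP1A2 transcript induction was detected by qNPA chemiluminescence after a 48-hour exposure. Human primary hepatocyte cultures from separate donors received fresh dosing solutions daily over two days, with 0.2% DMSO as vehicle and baseline.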

[2] = read-out: Broad substrate specificity ATP-binding cassette transporter ABCG2 (Homo sapiens) (UniProt Q9UNQ0); assay: CLD_ABCG2_48hr: CellzDirect (CLD) Gene Expression Assay for ABC Transporter (ABCG2) at 48 hours (AID 2283704);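 as to AC50: potency for induction of ABCG2 mRNA above the DMSO baseline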
In short: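 ABCG2 transcript measured at 48 h by quantitative nuclease protection (chemiluminescent) and fitted for increase relative to 0.2% DMSO. Hepatocyte cultures from separate donors got fresh compound daily over two days; morphology annotated cytotoxicity.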

[3] = read-out: glucuronosyltransferase (UGT1A1), UGT1A1 (gene 54658); assay: CLD_UGT1A1_48hr: CellzDirect (CLD) Gene Expression Assay for glucuronosyltransferase (UGT1A1) at 48 hours (AID 2283709);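 also: actives increase expression relative to DMSO so potency refers to induction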
In short: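 Quantitative nuclease protection assay (chemiluminescent) for UGT1A1 mRNA at 48 h in human hepatocyte cultures from two donors, redosed daily with fresh solutions. Induction fitted relative to 0.2% DMSO; phase-contrast morphology annotated cytotoxicity.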

[4] = read-out: sulfotransferase (SULT2A), SULT2A1 (gene 6822); assay: CLD_SULT2A_48hr: CellzDirect (CLD) Gene Expression Assay for sulfotransferase (SULT2A) at 48 hours (AID 2283710);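 also: hits raise SULT2A1 transcript above the 0.2% DMSO vehicle baseline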
In short: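 SULT2A1 transcript measured by qNPA chemiluminescence in human primary hepatocyte cultures after 48 h, with fresh dosing solutions on two consecutive days; gain-of-signal fitting against 0.2% DMSO vehicle; cytotoxicity annotated from phase-contrast morphology.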

[5] = CEETOX_H295R_MTT_cell_viability: Viability Assessment in the CeeTox HT-H295R MTT Assay (AID 2283718; active = hit-call score of the fitted dose curve at least 0.9, where 1 is the maximum; inactive = score below 0.9;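 as to AC50: curve fitted both ways so AC50 may mark viability loss or gain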)
In short: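 Human H295R adrenal cells, prestimulated 48 h with 10 uM forskolin, were exposed 48 h to chemicals in 0.1% DMSO. Viability was measured in the same wells by MTT (0.5 mg/ml, 4 h, 37 C), absorbance 570/650 nm, as percent of controls.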

[6] = Tanguay_ZF_120hpf_ActivityScore_legacy: (Legacy) Oregon State University Tanguay Lab 120 Hour Post-fertilization zebrafish Assay Score for Activity (AID 2283742);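 as to AC50: dechorionated Tropical 5D wild-type zebrafish embryos held singly per well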
In short: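 Dechorionated 5D embryos, one per well, static exposure 6–120 hpf, 28C, sealed and dark; final DMSO 0.64% (vol/vol). Brightfield binary scoring of mortality plus 18 endpoints; gain-of-signal fit versus DMSO baseline.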

[7] = read-out: xenobiotic metabolism (CYP1A1), CYP1A1 (gene 1543); assay: CLD_CYP1A1_48hr: CellzDirect (CLD) Gene Expression Assay for xenobiotic metabolism (CYP1A1) at 48 hours (AID 2283705)
In short: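 CYP1A1 transcript measured by quantitative nuclease protection (chemiluminescent) 48 h after two daily treatments of human hepatocyte cultures, versus 0.2% DMSO. Morphology-based cytotoxicity flags accompany data; two donor preparations used.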

[8] = read-out: alkyl and aryl transferase (GSTA2), GSTA2 (gene 2939); assay: CLD_GSTA2_48hr: CellzDirect (CLD) Gene Expression Assay for alkyl and aryl transferase (GSTA2) at 48 hours (AID 2283708);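 also: active means mRNA induction above DMSO vehicle baseline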
In short: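 GSTA2 mRNA quantified by qNPA chemiluminescence in human primary hepatocyte lysates after 48 h of daily fresh chemical dosing. Increases fitted against 0.2% DMSO vehicle baseline; cytotoxicity from morphology annotated yes/no.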

[9] = read-out: Glyceraldehyde-3-phosphate dehydrogenase (Homo sapiens) (UniProt P04406); assay: CLD_GAPDH_48hr: CellzDirect (CLD) Gene Expression Assay for Baseline Control (Glyceraldehyde 3-phosphate dehydrogenase) at 48 hours (AID 2283706);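 also: active means higher GAPDH mRNA than DMSO vehicle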
In short: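 GAPDH baseline-control readout: qNPA chemiluminescent mRNA quantitation in human liver primary cells 48 h after daily dosing on two consecutive days, vehicle 0.2% DMSO; gain of signal fitted against DMSO, cytotoxicity flagged by phase-contrast morphology.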

[10] = STM_H9_OrnithineISnorm_perc: Stemina devTOX quickPredict H9 human embryonic stem cell (hESC)-based Assay for Ornithine (ORN) Metabolite Biomarker, Normalized (AID 2283712; active = hit-call score of the fitted dose curve at least 0.9, where 1 is the maximum; inactive = score below 0.9;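 also: ornithine released into spent medium during last day measured by mass spectrometry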)
In short: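 Ornithine in spent medium from the last 24 h of a 72 h exposure, deproteinised and quantified by UPLC-HRMS against an isotope-labelled internal standard, expressed relative to 0.1% DMSO. Pluripotent H9 cells; compound refreshed every 24 h.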

[11] = read-out: HMG-CoA synthase (HMGCS2), HMGCS2 (gene 3158); assay: CLD_HMGCS2_48hr: CellzDirect (CLD) Gene Expression Assay for HMG-CoA synthase (HMGCS2) at 48 hours (AID 2283711)
In short: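 mRNA induction read by qNPA chemiluminescence, 48 h after dosing. Cultured primary human liver cells (two donor preparations) received fresh compound daily over two days against 0.2% DMSO vehicle; morphology-based cytotoxicity noted alongside.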

[12] = target: Luciferin 4-monooxygenase (Photinus pyralis) (UniProt P08659); assay: CCTE_Simmons_QuantiLum_inhib_2: CCTE's Firefly Luciferase Inhibition Assay, Simmons Lab (AID 2283767);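 as to AC50: potency for inhibitors that lower luciferase luminescence relative to DMSO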
In short: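 Eight test concentrations, 5 nM up to 87.5 uM final, preincubated 30min at 37C in the dark with purified luciferase (0.5% DMSO final). Detection reagent (150uM D-luciferin, 147uM dATP, 75uM CoA, pH 7.8) injected per well before kinetic luminescence read; three replicates.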

[13] = tested on: Thyroperoxidase (TPO), gene 445522; assay: CCTE_Simmons_GUA_TPO: CCTE's Guaiacol Assay for Thyroperoxidase (TPO) Inhibition, Simmons Lab (AID 2283750)
In short: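 Porcine thyroid microsomes (25 ug) in 200mM potassium phosphate, preincubated 30 s at 37C with compound (8 concentrations, 5 nM–87.5 uM) and 35mM guaiacol; 1mM H2O2 starts reaction. Absorbance change at 450nm over first 80 s; loss of signal versus DMSO, three replicates.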

[14] = ArunA_CellTiter_hNC: Viability Assessment in the ArunA Biomedical's Oris Neural Crest (hNC) Cell Migration Assay (AID 2283752)
In short: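 After a 72 h chemical exposure, viability of hNC cells is read with CellTiter Aqueous One and fitted as signal loss relative to DMSO. Cells were seeded at 60,000/well on Matrigel and cultured 16 h at 37 C beforehand.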

[15] = ArunA_CellTiter_hNP: Viability Assessment in the ArunA Biomedical's Oris Neural Crest (hNC) Cell Migration Assay (AID 2283753)
In short: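 Viability read with CellTiter 96 Aqueous One after 72 h chemical exposure of human hNP1 neuroprogenitors, which were plated on Matrigel in LIF/bFGF medium 16 h beforehand. Endpoint fitted in positive direction relative to DMSO.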

[16] = ArunA_Migration_hNP: ArunA Biomedical's Oris Neuroprogenitor (hNP) Cell Migration Assay (AID 2283754)
In short: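 Readout is calcein-AM fluorescence (ex494/em517) of cells migrating into the detection zone, relative to DMSO. hNP1 cells (H9-derived) grown on Matrigel behind stoppers 16 h, then stoppers pulled and chemical applied 72 h; cytochalasin D as control.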

[17] = ArunA_Migration_hNC: ArunA Biomedical's Oris Neural Crest (hNC) Cell Migration Assay (AID 2283755)
In short: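 Calcein-AM fluorescence (ex494 nm/em 517 nm) in the stopper-defined detection zone quantifies migration of hNC cells after 72 h chemical exposure; 60,000 cells/well plated on Matrigel with LIF and bFGF, 16 h pre-incubation. DMSO baseline.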

[18] = ArunA_NOG_NucleusCount: ArunA Biomedical's Neurite Outgrowth (NOG) Assay for Nucleus Count (AID 2283756)
In short: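 Viable neuron count, from Hoechst nuclei passing size and intensity gates, imaged at 20x on differentiated H9-derived human neurons. Exposure lasted 48 h from seeding; activity was scored relative to DMSO.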

Measured: AC50

Chain of Glyceraldehyde-3-phosphate dehydrogenase (Homo sapiens) (P04406 whole entry, looked up): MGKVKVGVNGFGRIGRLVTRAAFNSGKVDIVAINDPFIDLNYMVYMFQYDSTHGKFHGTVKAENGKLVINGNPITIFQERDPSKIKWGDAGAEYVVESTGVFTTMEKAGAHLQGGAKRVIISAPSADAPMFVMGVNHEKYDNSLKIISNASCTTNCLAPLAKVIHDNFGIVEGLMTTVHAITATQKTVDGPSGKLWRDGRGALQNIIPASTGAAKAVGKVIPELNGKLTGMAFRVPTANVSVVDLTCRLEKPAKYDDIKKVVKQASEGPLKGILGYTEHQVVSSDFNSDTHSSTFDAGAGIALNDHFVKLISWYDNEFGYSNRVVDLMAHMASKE
Chain of Luciferin 4-monooxygenase (Photinus pyralis) (P08659 whole entry, looked up): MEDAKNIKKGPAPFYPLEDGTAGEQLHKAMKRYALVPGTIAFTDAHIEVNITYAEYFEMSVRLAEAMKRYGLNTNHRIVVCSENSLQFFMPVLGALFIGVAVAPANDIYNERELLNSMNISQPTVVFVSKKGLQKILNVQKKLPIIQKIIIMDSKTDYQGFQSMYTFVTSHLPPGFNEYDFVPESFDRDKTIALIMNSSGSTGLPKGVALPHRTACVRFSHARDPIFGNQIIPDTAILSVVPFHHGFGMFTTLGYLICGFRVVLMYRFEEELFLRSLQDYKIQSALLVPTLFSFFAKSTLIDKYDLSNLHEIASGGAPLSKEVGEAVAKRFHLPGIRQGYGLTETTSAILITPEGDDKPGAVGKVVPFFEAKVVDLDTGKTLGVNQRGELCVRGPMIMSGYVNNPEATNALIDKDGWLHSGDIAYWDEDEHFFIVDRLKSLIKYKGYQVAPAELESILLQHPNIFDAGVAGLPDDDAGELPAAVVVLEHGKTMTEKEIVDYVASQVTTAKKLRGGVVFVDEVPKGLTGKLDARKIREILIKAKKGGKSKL
Chain of Broad substrate specificity ATP-binding cassette transporter ABCG2 (Homo sapiens) (Q9UNQ0 whole entry, looked up): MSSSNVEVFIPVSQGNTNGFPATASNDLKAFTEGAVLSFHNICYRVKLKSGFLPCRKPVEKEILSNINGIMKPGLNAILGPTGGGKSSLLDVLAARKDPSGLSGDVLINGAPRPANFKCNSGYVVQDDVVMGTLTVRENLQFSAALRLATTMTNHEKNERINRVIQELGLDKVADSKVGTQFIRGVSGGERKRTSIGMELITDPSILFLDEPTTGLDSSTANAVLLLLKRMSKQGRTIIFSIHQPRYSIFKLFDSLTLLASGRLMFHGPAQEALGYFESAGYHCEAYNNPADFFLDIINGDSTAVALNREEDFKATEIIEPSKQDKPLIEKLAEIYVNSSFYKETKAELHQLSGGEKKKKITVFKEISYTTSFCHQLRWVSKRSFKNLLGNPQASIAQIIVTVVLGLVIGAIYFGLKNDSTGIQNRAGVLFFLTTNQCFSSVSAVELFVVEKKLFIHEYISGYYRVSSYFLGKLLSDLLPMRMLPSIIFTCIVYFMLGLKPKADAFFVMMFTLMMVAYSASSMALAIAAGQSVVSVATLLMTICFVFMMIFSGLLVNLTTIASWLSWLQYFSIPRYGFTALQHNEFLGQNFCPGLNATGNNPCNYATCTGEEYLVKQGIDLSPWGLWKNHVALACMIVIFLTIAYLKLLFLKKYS

CCOc1cc(C(C)(C)C)ccc1C1COC(c2c(F)cccc2F)=N1 (centres undefined)
inactive: [2] | [3] | [5] | [6]
active: [1] 20 µM | [4] 7.73 µM

OC(c1ccc(Cl)cc1)(c1ccc(Cl)cc1)C(Cl)(Cl)Cl
active: [7] 20 µM
inactive: [1] | [2] | [8] | [3] | [6]

Clc1cccc(C(Cl)(Cl)Cl)n1
active: [10] 19.7 µM
inactive: [1] | [2] | [9] | [8] | [3] | [6]

CC(C)N1C(=O)N(c2ccccc2)CSC1=NC(C)(C)C
inactive: [1] | [2] | [8] | [3] | [6]

Nc1c(Cl)c(F)nc(OCC(=O)O)c1Cl
inactive: [1] | [2] | [7] | [3] | [11] | [6]

CCOc1nc(C(Cl)(Cl)Cl)ns1
active: [1] 5.52 µM | [7] 3.97 µM | [10] 0.11 µM
inactive: [9] | [3] | [11] | [5] | [6] | [12]

CC1(C)CCC(=Cc2ccc(Cl)cc2)C1(O)Cn1cncn1 (centres undefined)
active: [1] 1.66 µM | [10] 78.2 µM
inactive: [2] | [3] | [5] | [6]

Cc1c(COC(=O)[C@@H]2[C@H](/C=C(\Cl)C(F)(F)F)C2(C)C)cccc1-c1ccccc1
inactive: [1] | [2] | [8] | [3] | [11] | [5] | [6]

CC(C)Oc1cccc(NC(=O)c2ccccc2C(F)(F)F)c1
active: [1] 7.17 µM | [2] 0.000858 µM | [7] 36.6 µM | [5] 71.1 µM | [6] 34.2 µM
inactive: [3] | [4]

CC1(C)C(C(=O)OC(C#N)c2cccc(Oc3ccccc3)c2)C1(C)C (centres undefined)
inactive: [1] | [2] | [8] | [11] | [6]
active: [3] 5.67 µM

COP(=S)(OC)SCn1nnc2ccccc2c1=O
inactive: [2] | [8] | [4] | [5] | [6] | [12]
active: [1] 0.409 µM | [7] 1.36 µM | [3] 6.38 µM | [13] 49.6 µM

COc1cc(Cl)c(OC)cc1Cl
inactive: [1] | [2] | [9] | [8] | [3] | [5] | [6]
active: [7] 3.97 µM

Cc1ccc(N=CN(C)C=Nc2ccc(C)cc2C)c(C)c1
active: [1] 0.673 µM | [2] 17.4 µM
inactive: [9] | [8] | [6]

CCCN(CC)CC1COC2(CCC(C(C)(C)C)CC2)O1 (centres undefined)
active: [1] 0.199 µM
inactive: [2] | [9] | [8] | [3] | [11] | [10] | [5] | [6]

CS(=O)(=O)c1cc(C(F)(F)F)ccc1C(=O)c1cnoc1C1CC1
active: [1] 20 µM | [10] 0.0772 µM
inactive: [2] | [9] | [8] | [3] | [11] | [6]

CNC(=O)N(C)c1nnc(C(C)(C)C)s1
inactive: [1] | [2] | [9] | [8] | [3] | [11] | [6]

CCCCC(O)(Cn1cncn1)c1ccc(Cl)cc1Cl (centres undefined)
inactive: [2] | [8] | [3] | [6]
active: [1] 3.97 µM | [7] 20 µM | [10] 85.1 µM

N#CN=C1SCCN1Cc1ccc(Cl)nc1
inactive: [1] | [2] | [8] | [3] | [10] | [5] | [6]

CCCCC(C#N)(Cn1cncn1)c1ccc(Cl)cc1 (centres undefined)
active: [1] 11.7 µM | [10] 76 µM
inactive: [2] | [8] | [3] | [5] | [6]

Nc1cnn(-c2ccccc2)c(=O)c1Cl
active: [1] 4.24 µM
inactive: [2] | [9] | [8] | [5] | [6]

Clc1nc(Cl)nc(Nc2ccccc2Cl)n1
inactive: [1] | [2] | [9] | [8] | [3] | [5] | [6]
active: [12] 8.85 µM

COP(=S)(OC)Oc1ccc([N+](=O)[O-])c(C)c1
active: [1] 3.97 µM | [3] 5.37 µM
inactive: [2] | [8] | [5] | [6] | [13] | [12]

CS(=O)(=O)c1ccc(C(=O)C2C(=O)CCCC2=O)c([N+](=O)[O-])c1
inactive: [1] | [2] | [9] | [8] | [3] | [11] | [10] | [6] | [12]

CSC(=O)c1c(C(F)F)nc(C(F)(F)F)c(C(=O)SC)c1CC(C)C
active: [1] 6.64 µM | [7] 20 µM | [8] 11.8 µM
inactive: [2] | [3] | [4] | [6]

CO/N=C(/C1=NOCCO1)c1ccccc1Oc1ncnc(Oc2ccccc2Cl)c1F
active: [10] 24 µM | [6] 3.17 µM
inactive: [1] | [2] | [8] | [3] | [4]

COC(=O)c1c(C(F)F)nc(C(F)(F)F)c(C2=NCCS2)c1CC(C)C
inactive: [2] | [3] | [6]
active: [1] 1.66 µM | [7] 8.66 µM | [8] 20 µM | [4] 1.7 µM | [5] 38.8 µM

CC(C)=CC1C(C(=O)OCc2coc(Cc3ccccc3)c2)C1(C)C (centres undefined)
inactive: [1] | [2] | [9] | [8] | [3] | [6] | [12]

COC(=O)NC(=S)Nc1ccccc1NC(=S)NC(=O)OC
active: [1] 15.7 µM | [13] 49.6 µM
inactive: [2] | [8] | [3] | [11] | [5] | [6] | [12]

CCNC(=O)NC(=O)C(C#N)=NOC
inactive: [1] | [2] | [7] | [8] | [3] | [10] | [12]
active: [6] 32.4 µM

C=C(C)CN(CC)c1c([N+](=O)[O-])cc(C(F)(F)F)cc1[N+](=O)[O-]
inactive: [1] | [2] | [9] | [8] | [3] | [6]

COc1cc(OC)nc(NC(=O)NS(=O)(=O)c2ncccc2OCC(F)(F)F)n1
inactive: [1] | [2] | [3] | [4] | [11] | [10] | [6]

CC(C)(C)C(=O)C(Oc1ccc(Cl)cc1)n1cncn1 (centres undefined)
inactive: [2] | [8] | [3] | [10] | [5]
active: [1] 12.9 µM | [6] 33.6 µM

COc1ccc(-c2ccccc2)cc1NNC(=O)OC(C)C
active: [1] 0.127 µM | [10] 42.1 µM | [12] 0.556 µM
not listed: [5] | [7] | [9] | [13]
inactive: all other assays above
